Source: PubChem BioAssay
Values without a mark were called inactive. No rule for the calls is given here.

assay: hESC survival regulators, cell-based (AID 493140); settings: human embryonic stem cell survival screen; active compounds read high;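 also: cells exposed to compounds for four days before counting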

| Compound | survival |
| --- | --- |
| CCCCCCCC[C@@H](O)/C=C/C=C/C=C\[C@@H](O)CCCC(=O)O | 96.4 |
| CO[C@@H]1[C@H](OC(N)=O)C(O)[C@H](Oc2ccc3c(O)c(NC(=O)c4ccc(O)c(CC=C(C)C)c4)c(=O)oc3c2C)OC1(C)C (some centres not stated) | 8.33 |
| CC(C)NCC1CCc2cc(CO)c([N+](=O)[O-])cc2N1 (configuration not stated) | 28.3 |
| CCCCCCCCCCCCC/C=C/[C@@H](O)[C@@H](N)COP(=O)(O)O | 87.9 |
| CCCCC/C=C\C[C@@H]1O[C@H]1/C=C/C(O)C/C=C\CCCC(=O)O (some centres not stated) | 93.9 |
| O=P(O)(O)C(O)c1ccc2ccccc2c1 (configuration not stated) | 93.4 |
| CCCCC[C@H](O)/C=C/C=C\C/C=C\C=C\[C@@H](O)CCCC(=O)O | 103 |
| CC(C)c1cc(/C=C(\C#N)C(=O)NCCCc2ccccc2)cc(C(C)C)c1O | 124 |
| Nc1ncn(C2O[C@H](CO)[C@H](O)[C@@H]2O)c(=O)n1 (some centres not stated) | 0.083 |
| C=CCN1/C(=C\CO)[C@@H]2C[C@@H]3[C@H]1CC[C@@]31c3ccccc3N3/C=C4\C5N(/C=C/2C31)c1ccccc1[C@@]51CC[C@@H]2[C@H]1C[C@H]4/C(=C/CO)N2CC=C (some centres not stated) | 26.5 |
| COC1C(O)CC(=O)OC(C)CC=CC=CC(OC2CCC(N(C)C)C(C)O2)C(C)CC(CC=O)C1OC1OC(C)C(OC2CC(C)(O)C(O)C(C)O2)C(N(C)C)C1O (configuration not stated) | 3.42 |
| C[C@@H](O)CCC[C@H](O)/C=C/[C@H]1[C@H](O)CC(=O)[C@@H]1C/C=C\CCCC(=O)O | 111 |
